Reference: PubChem BioAssay
Values joined by “and” are separate entries in the source; they are usually repeats but may differ in a detail not shown here. Identical values can stand only once. The source holds several records for some structures; these can differ, active in one and inactive in another. Active and inactive are the calls of the source. Unless noted, how the calls were made is not given here.

What was measured:
[1] = liver-stage malaria parasite growth inhibition, primary screen, cell-based, HepG2, luciferase luminescence, HepG2 viability (AID 624349; in the data active means parasite load remaining mostly below about 12%, no sharp cut-off; inactive means mostly above about 10%;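 further: 100% = mean of DMSO negative control wells on the same plate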); details: P. berghei liver stage in HepG2, luciferase luminescence, concentration not given here; parasite load remaining: stronger effect = lower value; viability: measured here: HepG2 viability without parasites
[2] = Cy5 fluorescence interference with SSB-bound oligo, artefact control for HCV NS3 helicase inhibitor project, biochemical, NIH Clinical Collection, E. coli SSB (AID 743268)
[3] = tested on: Hepatitis C virus NS3 helicase; experiment: HCV NS3 helicase inhibitors, primary screen, biochemical, fluorescence polarization, NIH Clinical Collection (AID 743270); details: NS3 helicase binding to Cy5-dT15 DNA, stronger effect = higher value, concentration not given here
[4] = biological target: Single-stranded DNA-binding protein (Escherichia coli (strain K12)) (UniProt P0AGE0); experiment: E. coli SSB displacement from DNA, counter-screen for HCV NS3 helicase inhibitor project, biochemical, fluorescence polarization, NIH Clinical Collection (AID 743271; in the data active means inhibition above about 28%); details: stronger effect = higher value, concentration not given here
[5] = fluorescence interference in NS3h assay format, artefact control for HCV NS3 helicase inhibitor project, biochemical, NIH Clinical Collection (AID 743272); details: fluorescence interference counterscreen, stronger effect = lower value;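 further: HCV NS3 helicase with a Cy5 labelled single stranded DNA probe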
[6] = stimulators of nuclear beta-catenin in C2C12, primary screen, imaging, WNT3A-conditioned medium, mouse C2C12, NPC library (AID 1117326; in the data active means nuclear beta-catenin stimulation mostly above about 4.2%, no sharp cut-off; inactive means mostly below about 10%); details: stronger effect = higher value
[7] = stimulators of insulin release from INS-1E, primary screen, cell-based, 5 mM glucose, NPC library (AID 1117329;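 active means compound raises insulin release from rat beta cells at 5 mM glucose, no numeric limit stated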); details: rat INS-1E insulin secretion, at 10 µM, stronger effect = higher value
[8] = growth inhibition of GSK3B-pretreated HCT116 cells – cell-based, CellTiter-Glo, 0.2 to 20 µM (AID 1117336;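 active means compounds lowering colon cancer cell viability after pretreatment blocking the GSK3B kinase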); details: HCT116 viability after GSK3B inhibitor, at 20 µM, stronger effect = higher value
[9] = inhibition of endothelial tube formation, primary screen, imaging, VEGF stimulated, CD31 staining, tube area, NPC library (AID 1117340;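 active means compound that reduces growth-factor-driven endothelial tube area in a mixed cell culture, no cutoff stated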); details: VEGF-stimulated ADSC/ECFC co-culture, at 10 µM, stronger effect = higher value
[10] = glucagon-like peptide 1 release enhancers, primary assay, NCI-H716 cell line, NPC library (AID 1117341;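 active means compound raises GLP1 secretion from the human gut endocrine cells, with no numeric limit stated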); details: NCI-H716 cells, at 10 µM, stronger effect = higher value
[11] = HCT116 colon cancer cell growth inhibition, primary screen, CellTiter-Glo luminescence, NPC library (AID 1117342;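 active means compounds that lower survival of HCT116 colon cancer cells in the luminescence readout, no numeric limit stated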); details: at 20 µM (top of the series)
[12] = CellTiter-Glo luminescent readout of SW480 viability loss, NPC library primary (AID 1117343;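 active means compounds that lower viability of the colon cancer cells in the luminescence readout, with no numeric limit stated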); details: CellTiter-Glo luminescence; at 20 µM (top of the series)
[13] = decreased DLD-1 cellular survival, CellTiter-Glo luminescent readout, NPC compound collection, primary HTS (AID 1117346;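 active means compounds that lower survival of DLD-1 colon cancer cells in the luminescence readout, no cutoff given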); details: DLD-1 viability, CellTiter-Glo luminescence; at 20 µM (top of the series)
[14] = biological target: 6-phosphogluconate dehydrogenase, decarboxylating (Homo sapiens) (UniProt P52209); experiment: 6PGD enzyme inhibitors, primary screen, biochemical, human, recombinant enzyme, NADPH absorbance (AID 1159550;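 active means at least 20% inhibition of 6-phosphogluconate dehydrogenase activity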); details: recombinant 6PGD, NADPH absorbance 341 nm; at 10 µM; stronger effect = higher value
Sequence of 6-phosphogluconate dehydrogenase, decarboxylating (Homo sapiens) (P52209 whole entry, looked up): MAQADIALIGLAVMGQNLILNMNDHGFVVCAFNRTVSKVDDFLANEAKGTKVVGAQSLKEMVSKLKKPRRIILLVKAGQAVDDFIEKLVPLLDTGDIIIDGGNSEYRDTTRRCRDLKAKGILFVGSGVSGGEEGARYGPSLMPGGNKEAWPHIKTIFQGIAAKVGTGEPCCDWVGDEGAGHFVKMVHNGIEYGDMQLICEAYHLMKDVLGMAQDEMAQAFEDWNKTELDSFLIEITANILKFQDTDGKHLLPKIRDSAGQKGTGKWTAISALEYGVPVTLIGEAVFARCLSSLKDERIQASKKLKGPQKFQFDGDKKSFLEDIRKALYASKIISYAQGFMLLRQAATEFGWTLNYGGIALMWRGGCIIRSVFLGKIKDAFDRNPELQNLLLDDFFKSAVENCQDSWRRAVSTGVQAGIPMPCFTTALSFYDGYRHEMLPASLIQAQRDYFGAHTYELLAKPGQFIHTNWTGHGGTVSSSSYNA

[15] = sensitizers of A549 cells to miR-34 induction, primary screen, imaging, A549 dox-inducible miR-34, nuclei and caspase counts (AID 1347080;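 active means compounds whose cell count with miR-34 switched on is under 0.7 times the count with it off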); details: A549 miR-34 inducible, Hoechst nuclei count, 48 h
[16] = survival rescue of mitochondrial mutant cells in low glucose, primary screen, MELAS cybrids, Rieske KO mouse fibroblasts, CellTiter-Glo (AID 1508586;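 active means mean z-score across replicates of 1.96 or higher in either the MELAS or the Rieske mutant cell line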;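 further: z relative to plate mean and SD of compound and empty wells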)
[17] = biological target: NAD(+) hydrolase SARM1 (Homo sapiens) (UniProt Q6SZW1); experiment: SARM1 TIR NADase inhibitors, cell lysate, NAD-Glo luminescence (AID 1508614;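 active means compound whose remaining NAD level is above about 45 nM, limit read from the data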); details: SAM-TIR HEK293T lysate NADase, at 1 µM, stronger effect = higher value
Sequence of NAD(+) hydrolase SARM1 (Homo sapiens) (Q6SZW1 whole entry, looked up, the tested form may be a part): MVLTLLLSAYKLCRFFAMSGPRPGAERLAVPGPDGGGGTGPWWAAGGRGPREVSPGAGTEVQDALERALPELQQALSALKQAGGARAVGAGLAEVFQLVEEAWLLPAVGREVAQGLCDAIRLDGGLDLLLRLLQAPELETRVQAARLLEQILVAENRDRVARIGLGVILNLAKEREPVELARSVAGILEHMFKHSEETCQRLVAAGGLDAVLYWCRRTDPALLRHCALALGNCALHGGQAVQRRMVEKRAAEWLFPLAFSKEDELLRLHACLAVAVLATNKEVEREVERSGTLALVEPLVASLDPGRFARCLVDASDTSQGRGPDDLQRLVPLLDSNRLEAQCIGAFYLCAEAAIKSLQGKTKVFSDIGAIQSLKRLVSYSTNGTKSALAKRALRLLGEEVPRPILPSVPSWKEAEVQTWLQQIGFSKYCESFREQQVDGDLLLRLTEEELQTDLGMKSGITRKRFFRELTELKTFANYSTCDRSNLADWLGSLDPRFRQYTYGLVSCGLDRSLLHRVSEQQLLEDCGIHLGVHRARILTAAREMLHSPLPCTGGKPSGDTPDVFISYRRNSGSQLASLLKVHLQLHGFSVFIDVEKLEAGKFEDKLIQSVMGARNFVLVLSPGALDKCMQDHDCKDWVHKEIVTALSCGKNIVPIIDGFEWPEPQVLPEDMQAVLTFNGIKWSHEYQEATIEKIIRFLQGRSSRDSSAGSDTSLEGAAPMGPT

[18] = biological target: Mitogen-activated protein kinase 7 (Homo sapiens) (UniProt Q13164); experiment: ERK5 transactivation activators in reporter cells, primary screen, cell-based, HTS (AID 1508626;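 active means luciferase signal above three times the same-plate solvent-only control wells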;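 further: luciferase driven by Gal4-ERK5 fusion binding five Gal4 sites before minimal TATA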); details: HeLa Gal4-ERK5 transactivation, 18 h, at 5 µM, stronger effect = higher value
Sequence of Mitogen-activated protein kinase 7 (Homo sapiens) (Q13164 whole entry, looked up, the tested form may be a part): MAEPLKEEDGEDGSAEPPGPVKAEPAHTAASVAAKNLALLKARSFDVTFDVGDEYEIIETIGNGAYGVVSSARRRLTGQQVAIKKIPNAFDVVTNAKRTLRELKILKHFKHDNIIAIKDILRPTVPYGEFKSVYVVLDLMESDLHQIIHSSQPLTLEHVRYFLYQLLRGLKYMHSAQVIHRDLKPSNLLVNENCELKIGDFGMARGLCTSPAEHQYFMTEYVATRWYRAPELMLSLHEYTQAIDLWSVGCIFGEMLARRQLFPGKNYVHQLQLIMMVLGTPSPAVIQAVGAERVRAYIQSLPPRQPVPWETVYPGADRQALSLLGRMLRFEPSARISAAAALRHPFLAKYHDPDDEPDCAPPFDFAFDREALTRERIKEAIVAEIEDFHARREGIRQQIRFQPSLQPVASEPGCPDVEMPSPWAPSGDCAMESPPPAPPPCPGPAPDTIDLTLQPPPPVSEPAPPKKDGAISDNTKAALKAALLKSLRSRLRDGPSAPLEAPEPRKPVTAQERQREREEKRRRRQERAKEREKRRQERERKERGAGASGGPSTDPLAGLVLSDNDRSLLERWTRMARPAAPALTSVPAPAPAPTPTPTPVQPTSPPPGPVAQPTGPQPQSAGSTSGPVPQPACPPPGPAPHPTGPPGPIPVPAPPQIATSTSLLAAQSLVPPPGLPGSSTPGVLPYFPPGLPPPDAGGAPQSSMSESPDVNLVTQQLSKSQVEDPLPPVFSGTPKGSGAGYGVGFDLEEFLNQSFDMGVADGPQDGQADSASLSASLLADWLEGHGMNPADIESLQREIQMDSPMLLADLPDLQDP

F380Y = experiment: modulators of BK channel variants, profiling panel, selectivity assay, cell-based, U2OS BacMam, thallium flux, beta subunits (AID 1259406;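 active means thallium flux through the channel raised or lowered by more than 3 SD from vehicle-only wells, actives on both sides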;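 further: initial slope of Thallos dye fluorescence rise after thallium is added; log ratio against the mean of 0.3% DMSO vehicle wells on the same plate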); details: at 30 µM
[19] = MELAS cybrid survival, CellTiter-Glo 48 h, stronger effect = higher value
[20] = Rieske KO mouse fibroblast survival, CellTiter-Glo 72 h

CC(C)Oc1ccc2c(=O)c(-c3ccccc3)coc2c1
active: inhibition of viability [11] 75.7% and 54.6% | viability decrease (inhibition) [12] 58.3% and 71%
0.976 and 0.611: z-score [16, 20]
1.09 and 1.31: fold change ([15]; measured here: relative caspase fold change +Dox/-Dox)
8700 and 8850: cell count ([15]; measured here: total cells with miR-34 induction, stronger effect = lower value)
-0.279 (inactive) and 1.99 (active): z-score [16, 19]
63.7%: viability [1]
-1.4% and 0.1%: nuclear beta-catenin stimulation ([6]; stimulation, at 2 µM)
inactive: parasite load remaining [1] 170% | fluorescence ratio [2] 1.05 | inhibition [3] 3.56% | inhibition [4] 5.29% | fluorescence ratio [5] 1.04 | nuclear beta-catenin stimulation ([6]; at 10 µM) 1.8% and 1% | insulin secretion stimulation [7] 1.75% and -0.3% | viability decrease [8] 45.8% and -14.2% | tube area decrease [9] -10.2% and -25.5% | GLP1 secretion stimulation [10] -2.3% and -2.1% | viability decrease (inhibition) [13] 38.2% and 30.5% | inhibition [14] 8.55% | fold change ([15]; stronger effect = lower value, cell number ratio, induced over uninduced) 0.928 and 0.917 | remaining NAD [17] 10 nM | luciferase signal [18] 56 AU | log fold change Tl+ flux (F380Y) -0.0497
9370 and 9660: cell count ([15]; measured here: total cells without miR-34 induction)

CC(C)(C)NC[C@H](O)COc1nsnc1N1CCOCC1
0.265 and 0.0861: z-score [16, 20]
97.8% and 98% and 104%: viability [1]
inactive: parasite load remaining [1] 64.7% and 81.2% and 46% | fluorescence ratio [2] 0.99 | inhibition [3] 0.45% | inhibition [4] 2.57% | fluorescence ratio [5] 0.98 | nuclear beta-catenin stimulation ([6]; at 10 µM) 2.1% | insulin secretion stimulation [7] 3.2% | viability decrease [8] 6.4% | tube area decrease [9] -8.3% | GLP1 secretion stimulation [10] 1.7% | inhibition of viability [11] -6.3% | viability decrease (inhibition) [12] -4.9% | viability decrease (inhibition) [13] -2.7% | inhibition [14] -2.5% | z-score [16, 19] 0.744 and 0.988 | remaining NAD [17] 10 nM | luciferase signal [18] 32 AU | log fold change Tl+ flux (F380Y) 0.0205
0.4%: nuclear beta-catenin stimulation ([6]; stimulation, at 2 µM)
